Results taken from PubChem BioAssay (Tox21).
Results filed as inconclusive are left out. Where a call stands in place of a potency, no number is given. Where a structure was tested more than once in an assay, its records may differ in their call. Activity calls are given as the source filed them. Unless noted, calls come from the whole dose curve; as a rule, active = well fitted curve in the direction sought with a large enough effect in the repeat runs; inconclusive = weak or mixed curves; inactive = no such curve, though single readings can be large; an effect the other way counts as inactive or inconclusive.

What was measured:
[1] = qHTS assay to identify small molecule antagonists of the thyroid receptor (TR) signaling pathway - cell viability counter screen (AID 743064); note: nearly all actives have a fitted effect of over 50% in size
How it was run: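 GH3.TRE-Luc rat pituitary cells dosed after 4 hr plating, co-stimulated with T3 at 1 nM final, incubated 23.5 h at 37 C. Viability measured in the same wells by CellTiter-Fluor fluorescence after 30 min further at 37 C.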

[2] = qHTS assay to identify small molecule antagonists of the thyroid receptor (TR) signaling pathway (AID 743065); note: series mostly up to about 70 µM; nearly all actives have a fitted effect of over 55% in size
How it was run: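 GH3.TRE-Luc rat pituitary cells carrying two TR response elements driving luciferase were plated for 4 h, given compound plus 1 nM T3 (final), and incubated 23.5 h at 37 C. ONE-Glo luminescence measured reporter inhibition; CellTiter-Fluor fluorescence tracked cytotoxicity.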

[3] = tested on: thyroid hormone receptor (rat, GH3 cells); test: qHTS assay to identify small molecule agonists of the thyroid receptor (TR) signaling pathway (AID 743066; calls by dose curve)
[4] = molecular target: Estrogen receptor (Homo sapiens) (UniProt P03372); test: qHTS assay to identify small molecule antagonists of the estrogen receptor alpha (ER-alpha) signaling pathway (AID 743069; active = well fitted curve in the direction sought with a large enough effect in the signal ratio in the repeat runs, not every such curve was filed as active; the % refers to the signal ratio)
How it was run: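 HEK293 cells stably carrying an ER-alpha-UAS-bla beta-lactamase reporter were pre-cultured overnight in 2% charcoal-stripped FBS medium. Test compounds in DMSO were added together with 17beta-estradiol for 18 hr at 37C. Read-out was fluorescence after 2 hr with LiveBLAzer B/G FRET substrate at room temperature.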

[5] = qHTS assay to identify small molecule antagonists of the estrogen receptor alpha (ER-alpha) signaling pathway - cell viability counter screen (AID 743074; calls by dose curve; note: nearly all actives have a fitted effect of over 45% in size)
[6] = molecular target: Estrogen receptor (Homo sapiens) (UniProt P03372); test: qHTS assay to identify small molecule agonists of the estrogen receptor alpha (ER-alpha) signaling pathway (AID 743075; calls by dose curve)
[7] = molecular target: Estrogen receptor (Homo sapiens) (UniProt P03372); test: qHTS assay to identify small molecule agonists of the estrogen receptor alpha (ER-alpha) signaling pathway using the BG1 cell line (AID 743079); note: nearly all actives have a fitted effect of over 20% in size; note: potency is the fitted concentration of half-maximal effect
[8] = qHTS assay to identify small molecule antagonists of the estrogen receptor alpha (ER-alpha) signaling pathway using the BG1 cell line (AID 743080; calls by dose curve;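 note: BG1 cells stimulated with 17beta-estradiol alongside compound; nearly all actives have a fitted effect of over 25% in size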; note: potency is the fitted concentration of half-maximal effect)
How it was run: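 Luciferase inhibition measured with ONE-Glo after 30 min at RT in BG1Luc4E2 cells given test compounds and 17beta-estradiol for 21.5 h at 37 C; CellTiter-Fluor viability read in the same wells beforehand.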

[9] = qHTS assay to identify small molecule antagonists of the estrogen receptor alpha (ER-alpha) signaling pathway using the BG1 cell line - cell viability counter screen (AID 743081);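 note: compound given together with 17beta-estradiol as the ER stimulus; series mostly up to about 70 µM; nearly all actives have a fitted effect of over 45% in size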
Aromatase (Homo sapiens) = Aromatase (Homo sapiens) (UniProt P11511); test: qHTS assay to identify aromatase inhibitors (AID 743083); note: series mostly up to about 70 µM; nearly all actives have a fitted effect of over 55% in size
[10] = qHTS assay to identify aromatase inhibitors - cell viability counter screen (AID 743084);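 note: cells stimulated with testosterone during compound exposure; nearly all actives have a fitted effect of over 55% in size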
[11] = molecular target: Aryl hydrocarbon receptor (Homo sapiens) (UniProt P35869); test: qHTS assay to identify small molecule that activate the aryl hydrocarbon receptor (AhR) signaling pathway (AID 743085);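 note: HG2L7.5c1 human HepG2 liver cells with stably integrated DRE-driven firefly reporter; series mostly up to about 70 µM; nearly all actives have a fitted effect of over 15% in size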
How it was run: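 HepG2 cells stably carrying a 20-DRE firefly luciferase reporter (HG2L7.5c1) treated with compound for 24 hr at 37C. Luciferase read by ONE-Glo luminescence, with CellTiter-Fluor viability read first.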

[12] = qHTS assay to identify small molecule that activate the aryl hydrocarbon receptor (AhR) signaling pathway - cell viability counter screen (AID 743086);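 note: HepG2 liver cells carrying the AhR DRE luciferase reporter; series mostly up to about 70 µM; nearly all actives have a fitted effect of over 45% in size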
How it was run: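 HepG2-AhR-luc (HG2L7.5c1) cells, 4000/well, were preincubated 5 h at 37C, exposed to compound in qHTS format for 24 hr at 37C, then given CellTiter-Fluor for 30 min; viability was read as fluorescence in the reporter wells.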

[13] = molecular target: Peroxisome proliferator-activated receptor gamma (Homo sapiens) (UniProt P37231); test: qHTS assay to identify small molecule agonists of the peroxisome proliferator-activated receptor gamma (PPARg) signaling pathway (AID 743094; active = well fitted activation curve with a large enough effect in the signal ratio in the repeat runs, not every such curve was filed as active; the % refers to the signal ratio)
How it was run: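 Compounds dissolved in DMSO were added to PPARg UAS-bla HEK293H cells for 17 h at 37C, and reporter expression was quantified by fluorescence intensity after 1 h with LiveBLAzer B/G FRET substrate.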

[14] = qHTS assay to identify small molecule antagonists of the peroxisome proliferator-activated receptor gamma (PPARg) signaling pathway - cell viability counter screen (AID 743194); note: nearly all actives have a fitted effect of over 55% in size
How it was run: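 PPARg-UAS-bla HEK293H cells were plated, rested 5 h at 37 C, then treated with compounds plus rosiglitazone (50 nM final) for 17 h at 37 C; viability was then read by CellTiter-Glo luminescence after 30 min at room temperature.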

[15] = qHTS assay for small molecule agonists of the antioxidant response element (ARE) signaling pathway (AID 743202; active = well fitted activation curve with a large enough effect in the signal ratio in the repeat runs, not every such curve was filed as active; the % refers to the signal ratio)
How it was run: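 Read-out: LiveBLAzer B/G FRET substrate fluorescence after 2 h at room temperature, following 16 h compound treatment at 37 C of HepG2 cells carrying an ARE-driven beta-lactamase reporter.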

[16] = qHTS assay for small molecule activators of the heat shock response signaling pathway - cell viability counter screen (AID 743209); note: nearly all actives have a fitted effect of over 50% in size
How it was run: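 Readout: CellTiter-Glo luminescence, 30 min at room temperature. System: HSE-bla HeLa cells, 1500/well, plated overnight. Treatment: compounds in DMSO, 5 h at 37 C.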

Chain of Aryl hydrocarbon receptor (Homo sapiens) (P35869 whole entry, looked up): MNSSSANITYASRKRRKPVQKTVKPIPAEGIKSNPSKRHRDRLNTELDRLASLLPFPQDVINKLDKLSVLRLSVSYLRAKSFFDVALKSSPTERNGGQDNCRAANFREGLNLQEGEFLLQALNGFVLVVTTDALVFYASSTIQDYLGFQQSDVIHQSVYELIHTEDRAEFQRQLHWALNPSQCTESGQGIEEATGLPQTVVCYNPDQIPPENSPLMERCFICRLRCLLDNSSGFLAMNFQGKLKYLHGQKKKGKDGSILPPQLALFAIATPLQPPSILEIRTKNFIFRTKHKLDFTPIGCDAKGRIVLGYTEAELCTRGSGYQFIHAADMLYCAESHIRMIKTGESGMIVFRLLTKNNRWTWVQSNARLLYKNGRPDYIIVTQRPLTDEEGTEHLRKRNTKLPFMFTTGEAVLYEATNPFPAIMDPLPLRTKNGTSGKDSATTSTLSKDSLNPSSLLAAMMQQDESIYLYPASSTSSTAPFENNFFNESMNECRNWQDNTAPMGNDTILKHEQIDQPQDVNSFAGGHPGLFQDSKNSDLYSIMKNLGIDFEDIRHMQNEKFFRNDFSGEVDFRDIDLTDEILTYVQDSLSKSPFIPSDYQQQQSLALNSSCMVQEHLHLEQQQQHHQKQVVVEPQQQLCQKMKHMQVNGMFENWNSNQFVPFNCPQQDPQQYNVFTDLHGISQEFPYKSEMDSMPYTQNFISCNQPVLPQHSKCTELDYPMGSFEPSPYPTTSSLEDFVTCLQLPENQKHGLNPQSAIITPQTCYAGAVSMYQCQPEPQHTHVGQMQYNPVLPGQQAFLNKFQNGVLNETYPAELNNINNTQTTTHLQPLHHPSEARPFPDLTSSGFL
Chain of Peroxisome proliferator-activated receptor gamma (Homo sapiens) (P37231 whole entry, looked up): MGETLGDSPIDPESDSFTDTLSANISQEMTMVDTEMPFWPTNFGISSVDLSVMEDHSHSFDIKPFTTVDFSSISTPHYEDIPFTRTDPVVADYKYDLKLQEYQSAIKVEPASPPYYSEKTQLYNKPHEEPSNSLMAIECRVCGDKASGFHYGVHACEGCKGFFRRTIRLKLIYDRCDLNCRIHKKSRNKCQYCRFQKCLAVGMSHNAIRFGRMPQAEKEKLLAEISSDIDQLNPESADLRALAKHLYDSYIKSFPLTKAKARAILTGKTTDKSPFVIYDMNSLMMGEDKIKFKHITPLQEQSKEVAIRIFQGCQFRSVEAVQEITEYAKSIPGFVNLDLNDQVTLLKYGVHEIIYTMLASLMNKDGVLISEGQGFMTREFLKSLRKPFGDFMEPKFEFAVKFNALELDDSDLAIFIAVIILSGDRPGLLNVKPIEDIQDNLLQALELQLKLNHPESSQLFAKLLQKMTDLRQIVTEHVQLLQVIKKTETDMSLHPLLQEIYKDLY
Chain of Estrogen receptor (Homo sapiens) (P03372 whole entry, looked up): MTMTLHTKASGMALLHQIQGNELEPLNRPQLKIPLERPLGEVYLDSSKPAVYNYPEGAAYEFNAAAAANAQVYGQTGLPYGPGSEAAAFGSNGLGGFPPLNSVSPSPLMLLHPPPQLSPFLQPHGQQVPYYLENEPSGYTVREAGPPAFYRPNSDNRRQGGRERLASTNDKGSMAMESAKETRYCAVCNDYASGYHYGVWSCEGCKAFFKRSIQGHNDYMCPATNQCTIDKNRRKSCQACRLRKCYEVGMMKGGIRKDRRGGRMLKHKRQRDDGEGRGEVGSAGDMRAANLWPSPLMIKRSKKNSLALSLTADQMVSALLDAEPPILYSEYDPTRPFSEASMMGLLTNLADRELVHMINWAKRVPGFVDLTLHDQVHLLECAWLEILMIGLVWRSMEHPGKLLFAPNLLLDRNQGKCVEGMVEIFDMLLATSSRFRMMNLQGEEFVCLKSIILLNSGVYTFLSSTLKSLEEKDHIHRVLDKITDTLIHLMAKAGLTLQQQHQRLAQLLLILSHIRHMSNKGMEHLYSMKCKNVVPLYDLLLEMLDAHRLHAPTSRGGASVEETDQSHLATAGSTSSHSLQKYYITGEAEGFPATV
Chain of Aromatase (Homo sapiens) (P11511 whole entry, looked up): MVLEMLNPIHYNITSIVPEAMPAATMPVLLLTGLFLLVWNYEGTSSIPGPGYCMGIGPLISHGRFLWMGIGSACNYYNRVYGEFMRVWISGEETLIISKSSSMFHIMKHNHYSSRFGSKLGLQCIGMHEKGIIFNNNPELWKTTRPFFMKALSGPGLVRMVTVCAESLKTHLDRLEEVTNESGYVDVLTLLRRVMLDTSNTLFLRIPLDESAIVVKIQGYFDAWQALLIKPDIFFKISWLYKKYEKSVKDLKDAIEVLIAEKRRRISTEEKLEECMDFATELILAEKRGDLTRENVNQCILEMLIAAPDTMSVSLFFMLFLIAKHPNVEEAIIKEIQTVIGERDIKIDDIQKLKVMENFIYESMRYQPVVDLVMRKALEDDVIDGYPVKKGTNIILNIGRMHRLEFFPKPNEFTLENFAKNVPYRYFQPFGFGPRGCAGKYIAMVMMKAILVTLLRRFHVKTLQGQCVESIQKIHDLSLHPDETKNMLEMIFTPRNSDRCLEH

SMILES	Potency [1]	Potency [2]	Potency [3]	Potency [4]	Potency [5]	Potency [6]	Potency [7]	Potency [8]	Potency [9]	Potency (Aromatase (Homo sapiens))	Potency [10]	Potency [11]	Potency [12]	Potency [13]	Potency [14]	Potency [15]	Potency [16]
CC[C@H]1OC(=O)C[C@@H](O)[C@H](C)[C@@H](O[C@@H]2O[C@H](C)[C@@H](O)[C@H](N(C)C)[C@H]2O)[C@@H](CCN2C[C@H](C)C[C@H](C)C2)C[C@@H](C)C(=O)/C=C/C(C)=C/[C@@H]1CO[C@@H]1O[C@H](C)[C@@H](O)[C@@H](OC)[C@H]1OC	inactive	inactive	inactive	inactive	inactive	inactive	inactive	inactive	inactive	inactive	inactive	inactive	inactive	inactive			
O=C1c2c(O)cccc2[C@H]([C@@H]2O[C@H](CO)[C@@H](O)[C@H](O)[C@H]2O)c2cc(CO)cc(O)c21	inactive	inactive	inactive	inactive	inactive	inactive	13.3 µM (active) and inactive	inactive	inactive	inactive	inactive	inactive	inactive	inactive			
CN[C@H](CC(C)C)C(=O)N[C@H]1C(=O)N[C@@H](CC(N)=O)C(=O)N[C@H]2C(=O)N[C@H]3C(=O)N[C@H](C(=O)N[C@@H](C(=O)O)c4cc(O)cc(O)c4-c4cc3ccc4O)[C@H](O)c3ccc(c(Cl)c3)Oc3cc2cc(c3O[C@@H]2O[C@H](CO)[C@@H](O)[C@H](O)[C@H]2O[C@H]2C[C@](C)(N)C(O)[C@H](C)O2)Oc2ccc(cc2Cl)[C@H]1O (some centres undefined)	inactive	inactive	inactive	inactive	inactive	inactive	inactive	inactive	inactive	inactive	inactive	inactive	inactive	inactive			
CC12CCC(C[N+](C)(CCC[N+](C)(C)C)C1)C2(C)C (centres undefined)	inactive	inactive	inactive	inactive	inactive	inactive	inactive	inactive	inactive	inactive	inactive	inactive	inactive	inactive			
CC[C@H]1OC(=O)C[C@@H](O)[C@H](C)[C@@H](O[C@@H]2O[C@H](C)[C@@H](O[C@H]3C[C@@](C)(O)[C@@H](O)[C@H](C)O3)[C@H](N(C)C)[C@H]2O)[C@@H](CC=O)C[C@@H](C)C(=O)/C=C/C(C)=C/[C@@H]1CO[C@@H]1O[C@H](C)[C@@H](O)[C@@H](OC)[C@H]1OC	inactive	inactive	inactive	inactive	inactive	inactive	inactive	16.8 µM (active) and inactive	inactive	inactive	inactive	inactive	inactive	inactive			
CN1C(=O)C[C@@H](C(=O)N[C@@H](Cc2cnc[nH]2)C(=O)N2CCC[C@H]2C(N)=O)NC1=O	inactive	inactive	inactive	inactive	inactive	inactive	inactive	inactive	inactive	inactive	inactive	inactive	inactive	inactive			
CCOC(=O)Cc1ccc(-c2ccccc2)cc1	inactive	inactive	inactive	inactive	inactive	inactive	inactive		inactive	inactive	inactive	inactive	inactive				
CN(Cc1ccccc1)Cc1ccccc1	inactive	inactive	inactive	inactive	inactive	inactive	inactive	inactive	inactive	inactive	inactive		inactive	inactive			
NCCCC(=O)O	inactive	inactive	inactive	inactive	inactive	inactive	inactive	inactive	inactive	inactive		inactive	inactive	inactive			
O=C(O)COc1ccc(C(=O)c2cccs2)c(Cl)c1Cl	inactive	inactive	inactive	inactive	inactive	inactive	inactive	inactive	inactive	inactive	inactive	inactive	inactive	inactive			
Cc1cc(=O)c(C(=O)N[C@@H](C(=O)N[C@@H]2C(=O)N3C(C(=O)O)=C(CSc4nnnn4C)CS[C@H]23)c2ccc(O)cc2)c[nH]1	inactive	inactive	inactive	inactive	inactive	inactive	23.7 µM (active)	inactive	inactive	inactive	inactive	inactive	inactive	inactive			
c1ccc2c(c1)OCC(CN1CCCCC1)O2 (centres undefined)	inactive	inactive	inactive	inactive	inactive	inactive	inactive	inactive	inactive	inactive	inactive		inactive	inactive			
CCSCC	inactive	inactive	inactive	inactive	inactive	inactive	inactive	inactive	inactive	inactive	inactive	inactive		inactive	inactive	inactive	inactive
CO[C@H]1C[C@H](O[C@H]2[C@H](C)[C@@H](O[C@@H]3O[C@H](C)C[C@H](N(C)C)[C@H]3O)[C@@H](C)C[C@]3(CO3)C(=O)[C@H](C)[C@@H](O)[C@@H](C)[C@@H](C)OC(=O)[C@@H]2C)O[C@@H](C)[C@@H]1O	inactive	inactive	inactive	inactive	inactive	inactive	inactive		inactive	inactive	inactive	inactive	inactive	inactive			
O=C(O)COc1ccccc1/C=N/NC(=O)c1ccncc1	inactive	inactive	inactive	inactive	inactive	inactive	inactive	inactive	inactive	inactive	inactive		inactive	inactive			
O=C(CCCN1CCN2CCCC2C1)c1ccc(F)cc1 (centres undefined)	inactive	inactive	inactive	inactive	inactive	inactive	inactive	inactive	inactive	inactive	inactive	inactive	inactive	inactive			
